Each structure is given as a SMILES string. Inconclusive results are not listed. Calls of active or inactive are those of the source. The calls were made as follows, unless noted: active = hit-call score of the fitted dose curve at least 0.9, where 1 is the maximum; inactive = score below 0.9.

The nature of assay [1]: ATG_TCF_b_cat_CIS: Attagene CIS-FACTORIAL HepG2 Assay for human T-Cell-Factor with beta-catenin (TCF/b-cat) (AID 2282965). As to conditions: HepG2 TCF/beta-catenin cis-reporter transcription, actives raise or lower the signal. In short, it runs like this:
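Endogenous TCF/LEF activity read as reporter transcript level via RT-PCR and capillary electrophoresis fluorescence in transfected HepG2, 24 h exposure; gain or loss of signal fitted against DMSO controls.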

Assay [2] in a line: ATG_TAL_CIS: Attagene CIS-FACTORIAL HepG2 Assay for human TAL Basal Promoter (AID 2282966).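 Also: background control endpoint measuring basal TAL promoter reporter mRNA not a specific factor.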 As to conditions: HepG2 Attagene cis-factorial TAL promoter reporter; actives raise or lower the signal. In short, it runs like this:
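Fluorescence of labelled reporter cDNA fragments, resolved by capillary electrophoresis, gave the readout. Human HepG2 liver cells carried transiently transfected cis-element reporter units and were treated for 24 hours; activity was fitted bidirectionally against DMSO.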

Assay [3] can be described thus: ATG_TGFb_CIS: Attagene CIS-FACTORIAL HepG2 Assay for human Transforming Growth Factor (TGF) (AID 2282967). As to conditions: HepG2 Attagene CIS TGFb reporter, mRNA transcription; actives raise or lower the signal. The gist of the method:
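HepG2 cells transiently transfected with cis-promoter-driven multiplexed reporter units; 24 h compound exposure. Reporter mRNA measured by RT-PCR, 6-FAM labeling, HpaI digestion and capillary electrophoresis; bidirectional fit versus DMSO baseline.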

Assay [4] in a line: ATG_VDRE_CIS: Attagene CIS-FACTORIAL HepG2 Assay for human Vitamin D Receptor Element (VDRE) (AID 2282968). Conditions: HepG2 VDRE cis-reporter transcription, actives raise or lower the signal. In short, it runs like this:
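In transiently transfected HepG2 liver cells, gain or loss of reporter mRNA after 24 h exposure is scored relative to DMSO, using fluorescence detection by capillary electrophoresis of RT-PCR products.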

In assay [5] the target is Estrogen receptor (Homo sapiens) (UniProt P03372). The experiment in a line: ATG_ERa_TRANS: Attagene TRANS-FACTORIAL HepG2 Assay for human Estrogen Receptor alpha (ERa) (AID 2282970; active = hit-call score of the fitted dose curve at least 0.9, where 1 is the maximum). Conditions: HepG2 Attagene TRANS ERa GAL4 reporter, mRNA. In short, it runs like this:
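Human liver HepG2, transient transfection of multiple GAL4-UAS reporter units; TRANS format (exogenous NR-Gal4 chimera). 24 h dosing. Readout: reporter mRNA, RT-PCR, 6-FAM primer extension, HpaI digest, capillary electrophoresis. Positive direction vs DMSO.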

Assay [6] concerns the target X-box-binding protein 1 (Homo sapiens) (UniProt P17861). Nature of the assay: ATG_Xbp1_CIS: Attagene CIS-FACTORIAL HepG2 Assay for human X-box Binding Protein 1 (XBP1) (AID 2282972). Conditions: HepG2 XBP1 cis-element reporter, Attagene multiplex; actives raise or lower the signal. In short, it runs like this: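 HepG2 cells transiently transfected with cis-regulated multiple reporter transcription units; endogenous transcription factor activity measured 24 hours after chemical dosing. Reporter mRNA quantified by RT-PCR, 6-FAM primer extension, HpaI digestion and capillary electrophoresis; bidirectional fitting versus DMSO.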

The nature of assay [7]: ATG_GAL4_TRANS: Attagene TRANS-FACTORIAL HepG2 Assay for GAL4 (Internal Marker) (AID 2282976; active = hit-call score of the fitted dose curve at least 0.9, where 1 is the maximum). Conditions: HepG2 Attagene TRANS GAL4 internal marker reporter. In short, it runs like this:
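First, HepG2 cells were transfected with reporter units under GAL4-UAS control. Next, they were treated with chemical for 24 h. Finally, RNA was reverse-transcribed, PCR-amplified, FAM-labelled and resolved by capillary electrophoresis, with induction scored against DMSO.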

Assay [8] in a line: ATG_M_19_TRANS: Attagene TRANS-FACTORIAL HepG2 Assay for M19 Transcription Factor (Internal Marker) (AID 2282974; active = hit-call score of the fitted dose curve at least 0.9, where 1 is the maximum). As to conditions: HepG2 Attagene TRANS-FACTORIAL M19 internal marker reporter. In short, it runs like this:
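HepG2 transiently transfected with GAL4-UAS multiplex reporter constructs, exposed 24 h; reporter RNA quantified by RT-PCR, 6-FAM labeling, HpaI digestion and capillary electrophoresis; internal background marker fitted upward versus DMSO.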

In assay [9] the target is Steroid hormone receptor ERR1 (Homo sapiens) (UniProt P11474). The experiment in a line: ATG_ERRa_TRANS: Attagene TRANS-FACTORIAL HepG2 Assay for human Estrogen-Related Receptor alpha (ERRa) (AID 2282971; active = hit-call score of the fitted dose curve at least 0.9, where 1 is the maximum). As to conditions: HepG2 Attagene TRANS reporter, ERRa transactivation. The gist of the method: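 Reporter transcript induction was quantified by RT-PCR and capillary electrophoresis of FAM-labelled, HpaI-cut products after 24 h treatment of HepG2 cells carrying transiently transfected GAL4-UAS reporter units and an exogenous ERRa-Gal4 fusion; activity scored as increase over DMSO.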

Assay [10] concerns the target Nuclear receptor subfamily 1 group I member 3 (Homo sapiens) (UniProt Q14994). The experiment in a line: ATG_CAR_TRANS: Attagene TRANS-FACTORIAL HepG2 Assay for human Constitutive Androstane Receptor (CAR) (AID 2282969; active = hit-call score of the fitted dose curve at least 0.9, where 1 is the maximum;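 also: activators raise reporter mRNA above DMSO so AC50 marks induction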). As to conditions: HepG2 Attagene TRANS-FACTORIAL CAR reporter. In short, it runs like this:
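Readout is reporter mRNA induction, quantified by fluorescent primer extension and capillary electrophoresis after RT-PCR. Cells were HepG2 transiently carrying chimeric NR-Gal4 constructs with GAL4-UAS reporters, treated for 24 h; activity scored upward from DMSO.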

Nuclear receptor subfamily 1 group I member 3 (Homo sapiens), sequence (Q14994 whole entry, looked up, the tested form may be a part): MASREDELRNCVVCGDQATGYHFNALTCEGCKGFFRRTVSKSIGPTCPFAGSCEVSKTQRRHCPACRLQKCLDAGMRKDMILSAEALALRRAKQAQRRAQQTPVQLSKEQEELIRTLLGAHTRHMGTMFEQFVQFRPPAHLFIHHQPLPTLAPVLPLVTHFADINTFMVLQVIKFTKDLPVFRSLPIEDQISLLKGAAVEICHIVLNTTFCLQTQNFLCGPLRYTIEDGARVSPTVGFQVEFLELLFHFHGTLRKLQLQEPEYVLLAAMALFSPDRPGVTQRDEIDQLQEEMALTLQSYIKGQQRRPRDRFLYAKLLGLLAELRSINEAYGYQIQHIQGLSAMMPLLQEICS
Steroid hormone receptor ERR1 (Homo sapiens), sequence (P11474 whole entry, looked up, the tested form may be a part): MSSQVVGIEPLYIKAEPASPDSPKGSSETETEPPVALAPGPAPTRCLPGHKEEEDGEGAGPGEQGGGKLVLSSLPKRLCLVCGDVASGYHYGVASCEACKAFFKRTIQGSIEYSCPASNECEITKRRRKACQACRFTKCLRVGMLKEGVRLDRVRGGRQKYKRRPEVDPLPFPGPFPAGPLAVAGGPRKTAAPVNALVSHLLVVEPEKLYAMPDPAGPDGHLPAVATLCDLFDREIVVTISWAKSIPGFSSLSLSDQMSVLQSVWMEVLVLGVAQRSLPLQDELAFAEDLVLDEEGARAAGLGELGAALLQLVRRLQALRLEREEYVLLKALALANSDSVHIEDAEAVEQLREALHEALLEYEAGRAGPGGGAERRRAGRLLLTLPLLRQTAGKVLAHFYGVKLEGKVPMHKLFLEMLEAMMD
Estrogen receptor (Homo sapiens), sequence (P03372 whole entry, looked up, the tested form may be a part): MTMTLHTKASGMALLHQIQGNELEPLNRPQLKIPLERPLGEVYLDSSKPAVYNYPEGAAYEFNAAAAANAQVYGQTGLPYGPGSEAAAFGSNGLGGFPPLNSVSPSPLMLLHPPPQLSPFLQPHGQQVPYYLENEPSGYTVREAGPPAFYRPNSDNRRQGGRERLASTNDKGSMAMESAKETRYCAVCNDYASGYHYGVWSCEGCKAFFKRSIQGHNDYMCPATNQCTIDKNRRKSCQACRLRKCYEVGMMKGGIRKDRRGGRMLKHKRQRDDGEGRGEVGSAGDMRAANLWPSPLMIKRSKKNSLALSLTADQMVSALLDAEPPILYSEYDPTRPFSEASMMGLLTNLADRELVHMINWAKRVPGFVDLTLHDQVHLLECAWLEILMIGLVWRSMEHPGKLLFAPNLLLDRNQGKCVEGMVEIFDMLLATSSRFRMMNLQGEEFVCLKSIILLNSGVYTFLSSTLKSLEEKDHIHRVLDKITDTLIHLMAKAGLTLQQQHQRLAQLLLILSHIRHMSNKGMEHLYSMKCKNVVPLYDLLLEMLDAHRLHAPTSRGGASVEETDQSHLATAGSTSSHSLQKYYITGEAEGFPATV
X-box-binding protein 1 (Homo sapiens), sequence (P17861 whole entry, looked up): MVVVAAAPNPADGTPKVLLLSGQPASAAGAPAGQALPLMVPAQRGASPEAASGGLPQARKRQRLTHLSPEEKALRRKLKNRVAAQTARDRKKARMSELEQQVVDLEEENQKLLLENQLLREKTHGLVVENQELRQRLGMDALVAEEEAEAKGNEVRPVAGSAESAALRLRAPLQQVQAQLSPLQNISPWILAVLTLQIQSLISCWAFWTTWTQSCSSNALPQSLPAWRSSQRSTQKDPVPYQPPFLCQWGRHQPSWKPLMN

In the case of `CCCC(C)C(=O)OCC` (stereo unspecified), the result in assay [1], in assay [2], in assay [3], in assay [4], in assay [5] and in assay [6] was inactive. Besides, the result in [7] was inactive.

For `C=CC(=O)OCCCCCCCC(C)C`, the compound was called inactive in assay [1], in [2], in assay [4], in assay [5], in assay [6] and in assay [7]. The AC50 (as a rule, the concentration at which the activity in the assay is half-maximal) in [3] is 55 µM (active).

Regarding `Oc1ccc(/C=C/c2cc(O)cc(O)c2)cc1`, the AC50 in assay [1] is 27.3 µM (active); in [5] it was 6 µM (active). Further, the compound was called inactive in [2], in [3], in assay [4] and in assay [7].

Take `CC(=O)CCC=C(C)C`: the compound was called inactive in assay [1], in [2], in assay [3], in assay [4], in assay [5] and in [6]. The call in assay [7] was inactive.

In the case of `O=C(O)C(F)(F)C(F)(F)C(F)(F)C(F)(F)C(=O)O`, the result in assay [1], in [2], in assay [3], in assay [4], in [5] and in [7] was inactive.

On to `C=CCCCCCCCCO`, for which the result in assay [1], in assay [2], in assay [3], in assay [4], in assay [5] and in [6] was inactive. Besides, in assay [7], the compound was classed as inactive.

Take `Cc1cc(C)c(C=O)c(C)c1`: the compound was classed as inactive in [1], in [2], in assay [3], in assay [5], in assay [6] and in assay [8]. Moreover, in assay [7], the call was inactive. The AC50 in [4] was 3.24 µM (active).

Regarding `CCCCCCCCCCCCCC(=O)OC(C)C`, the call in assay [1], in assay [2], in assay [3], in assay [4], in assay [5] and in assay [6] was inactive. The outcome in assay [8] and in assay [7] was inactive.

As for `c1ccc(-c2nc3ccccc3[nH]2)cc1`, the compound was called inactive in [1], in [2], in assay [3], in assay [4], in assay [5] and in assay [6]. The result in assay [7] was inactive.

Take `CC(C)c1cc(C(C)C)cc(C(C)C)c1`: the AC50 was 169 µM (active) in [1], 100 µM (active) in assay [4] and 58.9 µM (active) in assay [5]. Also, the outcome in assay [2], in [3] and in [8] was inactive.

For `CC(C)c1cccc(C(C)C)c1N`, the compound was classed as inactive in assay [1], in [2], in assay [3], in [4], in assay [5] and in [8].

In the case of `Cc1ccc([N+](=O)[O-])cc1N`, the call in assay [1], in [2], in assay [3], in [4], in assay [5] and in assay [6] was inactive. In addition, in assay [7], the call was inactive.

For `CC(=O)CCC1=C(C)CCCC1(C)C`, the compound was called inactive in [1], in [2], in assay [3], in assay [4] and in [8]. Besides, the AC50 in assay [5] is 13 µM (active).

Take `CCC(C)C(=O)OC` (stereo unspecified): the result in [1], in assay [2], in [3], in [4], in [9] and in [6] was inactive. The call in assay [8] was inactive.

Regarding `CC(=O)CC(=O)Nc1ccccc1C`, the compound was classed as inactive in [1], in assay [2], in [3], in assay [4], in [9] and in assay [6].

Consider `CCCCCCC=O`, for which the compound was classed as inactive in assay [1], in assay [2], in assay [3], in assay [4] and in [8]. Moreover, in assay [5], the AC50 was 19 µM (active).

On to `CC1OC(=O)C(C)OC1=O` (stereo unspecified), for which the compound was called inactive in [1], in assay [2], in assay [3], in assay [4], in assay [5] and in assay [6]. Further, the call in [7] was inactive.

`Cc1cc(C)n(CO)n1`: the compound was classed as inactive in [1], in [2], in [3], in assay [4], in assay [5] and in [6]. The compound was classed as inactive in [7].

Take `O=C(O[C@@H]1Cc2c(O)cc(O)cc2O[C@@H]1c1cc(O)c(O)c(O)c1)c1cc(O)c(O)c(O)c1`: in assay [1], the AC50 is 36 µM (active). Besides, the call in assay [2], in assay [3], in [4], in assay [5], in assay [6] and in [7] was inactive.

`C1CCSC1`: the outcome in [1], in [2], in [3], in assay [4], in [9] and in assay [6] was inactive.

For `CC/C=C\C/C=C\C/C=C\CCCCCCCC(=O)OC`, the AC50 is 64.9 µM (active) in assay [1] and 100 µM (active) in [3]. In addition, the compound was classed as inactive in assay [2], in [4], in assay [5], in [8] and in assay [7].

For `Nc1ccc(Cl)c(N)c1`, the call in [1], in [2], in assay [3], in assay [4], in assay [5] and in assay [8] was inactive. Moreover, the call in assay [7] was inactive.

With `CC1=CCC2CC1C2(C)C` (stereo unspecified), the result in assay [1], in [2], in [3], in assay [4], in [5] and in assay [6] was inactive. The compound was classed as inactive in assay [8] and in assay [7].

Turning to `N#Cc1ccc(C2CCCc3cncn32)cc1` (stereo unspecified), the result in assay [1], in assay [2], in assay [3], in [10], in assay [6] and in [8] was inactive. Further, the result in [7] was inactive. Also, in assay [5], the AC50 is 25.8 µM (active).

Take `CCC(C)C(=O)OCCc1ccccc1` (stereo unspecified): the result in [1], in [2], in assay [3], in assay [5] and in assay [6] was inactive.

Take `Cc1c(Cl)cccc1Cl`: the outcome in assay [1], in assay [2], in [3], in [10], in assay [5] and in assay [6] was inactive. Besides, the call in [8] and in assay [7] was inactive.

Turning to `CCCCC(C=O)CC` (stereo unspecified), the call in assay [1], in assay [2], in assay [3], in assay [10], in assay [6] and in assay [8] was inactive. Moreover, the compound was classed as inactive in assay [7].

For the compound `O=c1c(O)c(-c2ccc(O)cc2O)oc2cc(O)cc(O)c12`, the compound was called inactive in assay [1], in assay [2], in [3], in [10], in assay [6] and in [8]. In addition, the AC50 in assay [5] was 59.4 µM (active).

In the case of `C=CC(=O)NCOCCCC`, the call in [1], in assay [2], in [3], in assay [10] and in assay [6] was inactive.

Consider `CCCCC1CCC(=O)O1` (stereo unspecified), for which the compound was called inactive in assay [1], in assay [2], in assay [3], in assay [5], in assay [9] and in assay [8].

Regarding `CN(C)Cc1cc(CN(C)C)c(O)c(CN(C)C)c1`, the outcome in assay [1], in [2], in assay [3], in [5] and in assay [6] was inactive.

On to `CCCCCCCCC(CO)CCCCCC` (stereo unspecified), for which the result in [1], in [2], in assay [3] and in assay [5] was inactive.

The values are drawn from PubChem BioAssay (EPA / NIEHS).
